We go through eight compounds from PubChem BioAssay (NCATS).

Test [1] has as its target Lysosomal acid glucosylceramidase (Homo sapiens) (UniProt P04062). Put plainly: Glucocerebrosidase-p2 (AID 348; in the data active = potency below about 10 µM; also: potency is read from the fitted curve at half-maximal effect). The settings on record: purified GBA, blue fluorogenic substrate, 40 min. An outline of the steps: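 Normal human glucocerebrosidase (0.2 nM) with blue fluorogenic substrate (80 uM final) in citrate/phosphate pH 5.9 with 10mM sodium taurocholate, 0.01% tween-20; 40 min RT, NaOH/glycine stop; fluorescence Ex 365/Em 440; AC50 from a titration from 0.6 nM upwards.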

Test [2] is described as follows: AP1 Signaling Pathway (AID 357).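 Also: ME-180 reporter cells stimulated with EGF at its EC50 level; % is scaled to controls: 0 for no effect and ±100 for the full control effect.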 Conditions: ME-180 AP-1-bla reporter, EGF-induced, beta-lactamase ratio, 5 h; at 7.69 µM (top of the series) unless noted. An outline of the steps:
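Read-out was the 460nm/530nm emission ratio (excitation 405nm) after CCF4 loading for 2.5 hours at room temperature. Cells carried an AP-1-driven beta-lactamase reporter, were stimulated with EC50 EGF plus compound for 5 hours, and AC50 values came from titrations.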

For test [3], the target named is Cytochrome P450 1A2 (Homo sapiens) (UniProt P05177). Put plainly: p450-cyp1a2 (AID 410; calls by dose curve; also: potency is read from the fitted curve at half-maximal effect). The settings on record: recombinant CYP1A2, luciferin-ME demethylation, luminescence; series mostly up to 11.4 µM. The method, boiled down:
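O-Demethylation of luciferin 6' methyl ether by human CYP1A2 is monitored as luciferase luminescence. Substrate sits at Km (100uM); enzyme is 20nM. Values are scaled to 57 uM furafylline as maximal inhibition.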

A short description of test [4]: NFAT Signaling Pathway (AID 444).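 Also: carbachol stimulus at about its EC50 of 1 µM final; % is scaled to controls: 0 for no effect and ±100 for the full control effect.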 The settings on record: Jurkat NFAT-bla M1, carbachol, beta-lactamase ratio, 5 h; at 7.69 µM (top of the series) unless noted. The method, boiled down:
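Jurkat cells carrying an NFAT-driven β-lactamase reporter and co-transfected muscarinic M1 receptor were treated with compound plus carbachol (1 uM final, an EC50 level) for 5 h at 37 °C. CCF4 loading followed for 1 h at RT; 460/530 nm ratio gave %activity.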

A short description of test [5]: Stat Signaling Pathway (AID 446).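 Also: ME-180 cervical cancer cells given 40 pM IL-6 alongside compound; SIE-controlled beta-lactamase reporter measured as 460/530 nm FRET emission ratio; % is scaled to controls: 0 for no effect and ±100 for the full control effect.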 The settings on record: ME-180 (cervical carcinoma) SIE beta-lactamase reporter, IL-6 stimulated, 5 h; at 7.69 µM (top of the series) unless noted. The method, boiled down:
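FRET read-out (405 nm excitation, 460/530 nm emission) of a beta-lactamase reporter under a STAT-inducible element in ME-180 cervical carcinoma cells. Cells with compound receive 40 pM IL-6 for 5 h. Values are normalised to AC90 stimulation and AC90 JAK-inhibitor controls.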

Test [6] addresses Glucocorticoid receptor (Homo sapiens) (UniProt P04150). Put plainly: GR-GFP Redistribution (AID 450;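 active = compounds whose dose series gives a full or clear partial fitted curve of increased nuclear translocation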; also: potency is read from the fitted curve at half-maximal effect). Conditions: U2OS GR-GFP nuclear translocation, laser cytometry, 2 h.
Test [7] has as its target Mitogen-activated protein kinase 10 (Mus musculus) (UniProt Q61831). Put plainly: JNK3 AlphaScreen Assay (AID 530).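 Also: kinase came from lysate of stimulated human HepG2 cells; signal reports phosphorylation of biotinylated GST-cJun 1-79 at Ser73 with 10 µM ATP; % is scaled to controls: 0 for no effect and ±100 for the full control effect.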 The settings on record: JNK3 lysate, c-Jun phosphorylation; series mostly up to 11.4 µM. The method, boiled down:
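Phosphorylation of biotinylated GST-cJun(1-79) at Ser73 is measured by AlphaScreen proximity luminescence. Enzyme is JNK3 in HepG2 lysates activated with interleukin-1beta and tumor necrosis factor alpha; ATP is 10 uM final.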

In test [8] the target is 3',5'-cyclic-AMP phosphodiesterase 4B (Homo sapiens) (UniProt Q07343). Put plainly: qHTS Assay for Inhibitors of PDE-IV (AID 607; active = well fitted activation curve with a large enough effect in the main read-out, with a control signal flat, not every such curve was filed as active; also: % of control where 0% means no effect). The settings on record: HEK293 ACTOne CNG channel cells, membrane potential fluorescence; series mostly up to 22.9 µM. An outline of the steps: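 Cell-based read-out of cAMP via a modified cyclic nucleotide-gated channel and membrane potential dye (535/590 nm) in HEK293 cells expressing PDE4 endogenously. Compounds tested up to 22.9 uM final; 100 uM RO 20-1724 reference.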
Sequence of 3',5'-cyclic-AMP phosphodiesterase 4B (Homo sapiens) (Q07343 whole entry, looked up): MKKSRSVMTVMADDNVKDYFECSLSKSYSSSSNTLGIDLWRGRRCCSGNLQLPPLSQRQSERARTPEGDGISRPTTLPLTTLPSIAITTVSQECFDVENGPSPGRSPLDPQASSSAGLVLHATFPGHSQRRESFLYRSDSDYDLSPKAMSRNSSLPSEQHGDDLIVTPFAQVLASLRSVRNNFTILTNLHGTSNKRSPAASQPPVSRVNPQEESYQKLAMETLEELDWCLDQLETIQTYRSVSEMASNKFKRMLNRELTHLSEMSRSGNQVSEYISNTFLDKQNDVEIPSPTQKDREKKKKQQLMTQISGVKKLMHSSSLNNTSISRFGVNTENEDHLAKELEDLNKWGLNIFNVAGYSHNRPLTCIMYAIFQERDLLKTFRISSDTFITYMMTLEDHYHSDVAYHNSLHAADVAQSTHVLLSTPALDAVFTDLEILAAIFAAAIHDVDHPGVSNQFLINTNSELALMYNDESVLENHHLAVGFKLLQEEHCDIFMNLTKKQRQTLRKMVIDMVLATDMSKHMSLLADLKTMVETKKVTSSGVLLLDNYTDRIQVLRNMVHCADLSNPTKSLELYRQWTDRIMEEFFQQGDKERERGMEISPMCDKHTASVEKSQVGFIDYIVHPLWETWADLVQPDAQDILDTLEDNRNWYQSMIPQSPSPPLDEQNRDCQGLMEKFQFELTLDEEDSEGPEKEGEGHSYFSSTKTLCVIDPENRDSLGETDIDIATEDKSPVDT

Test [9] concerns the target Glucocorticoid receptor (Homo sapiens) (UniProt P04150). Put plainly: GR-EFC Redistribution (AID 451; calls by dose curve; also: potency is read from the fitted curve at half-maximal effect). The settings on record: CHO-K1 GR-EFC translocation, beta-gal luminescence, 2 h. The method, boiled down: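 CHO-K1 cells stably expressing nuclear-localized β-gal enzyme acceptor and GR fused C-terminally to the enzyme donor fragment; ligand-driven nuclear translocation restores β-gal by complementation. Compounds titrated up to 46 uM final, 2 h at 37 °C; luminescence read.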

In test [10] the target is Cytochrome P450 2C9 (Homo sapiens) (UniProt P11712). Put plainly: qHTS Assay for Inhibitors and Substrates of Cytochrome P450 2C9 (AID 883; active = well fitted curve in the direction sought with a large enough effect; an effect the other way counts as inactive or inconclusive; also: potency is read from the fitted curve at half-maximal effect; nearly all actives have a fitted effect of over 60% in size). The settings on record: recombinant CYP2C9, luciferin-H luminescence, 60 min; series mostly up to 11.4 µM. The method, boiled down: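 CYP2C9 deoxyluciferin hydroxylation, 37C, 60 min with NADPH regeneration; 10nM enzyme, 100uM Luciferin-H (KM). Glo detection reagent stopped reaction; luminescence normalized to sulphaphenazole (57uM) full inhibition.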
Sequence of Cytochrome P450 2C9 (Homo sapiens) (P11712 whole entry, looked up): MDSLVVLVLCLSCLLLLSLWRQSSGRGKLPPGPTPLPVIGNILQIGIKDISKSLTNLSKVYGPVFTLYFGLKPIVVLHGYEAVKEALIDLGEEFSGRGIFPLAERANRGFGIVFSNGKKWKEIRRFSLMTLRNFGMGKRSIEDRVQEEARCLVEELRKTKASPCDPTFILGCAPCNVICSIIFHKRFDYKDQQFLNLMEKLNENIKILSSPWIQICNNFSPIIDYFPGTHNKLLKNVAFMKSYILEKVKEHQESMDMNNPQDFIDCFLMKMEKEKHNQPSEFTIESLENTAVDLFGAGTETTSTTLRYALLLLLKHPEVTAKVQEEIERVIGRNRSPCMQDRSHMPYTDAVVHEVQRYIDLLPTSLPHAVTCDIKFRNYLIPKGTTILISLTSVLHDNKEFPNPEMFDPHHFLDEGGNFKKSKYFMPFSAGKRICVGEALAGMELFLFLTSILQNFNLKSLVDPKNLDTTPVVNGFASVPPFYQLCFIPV
For orientation: Quantitative high-throughput screening tests each substance at several concentrations.

In test [11] the target is Cytochrome P450 2C19 (Homo sapiens) (UniProt P33261). Put plainly: qHTS Assay for Inhibitors and Substrates of Cytochrome P450 2C19 (AID 899; active = well fitted curve in the direction sought with a large enough effect; an effect the other way counts as inactive or inconclusive; also: potency is read from the fitted curve at half-maximal effect; nearly all actives have a fitted effect of over 60% in size). The settings on record: recombinant CYP2C19, luciferin-H EGE luminescence; series mostly up to 11.4 µM. The method, boiled down:
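In 50mM KPO4, the reaction held 5nM enzyme and KM-level (10uM) Luciferin-H EGE; it ran 60 min at 37C after NADPH regeneration and a 10 min compound preincubation. Luminescence values were scaled to 57uM ketoconazole as complete inhibition.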

In test [12] the target is Cytochrome P450 3A4 (Homo sapiens) (UniProt P08684). Put plainly: qHTS Assay for Inhibitors and Substrates of Cytochrome P450 3A4 (AID 884; active = well fitted curve in the direction sought with a large enough effect; an effect the other way counts as inactive or inconclusive; also: potency is read from the fitted curve at half-maximal effect; nearly all actives have a fitted effect of over 50% in size). Conditions: recombinant CYP3A4, Luciferin-PPXE luminescence; series mostly up to 57.1 µM. An outline of the steps: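 Luminescent readout of luciferin produced by CYP3A4 (20 nM) dealkylation of Luciferin-PPXE, 25 uM (its KM). NADPH-driven reaction ran 60 min at RT after 10 min compound preincubation; data scaled to 57 uM ketoconazole as 100% inhibition.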
Sequence of Cytochrome P450 3A4 (Homo sapiens) (P08684 whole entry, looked up): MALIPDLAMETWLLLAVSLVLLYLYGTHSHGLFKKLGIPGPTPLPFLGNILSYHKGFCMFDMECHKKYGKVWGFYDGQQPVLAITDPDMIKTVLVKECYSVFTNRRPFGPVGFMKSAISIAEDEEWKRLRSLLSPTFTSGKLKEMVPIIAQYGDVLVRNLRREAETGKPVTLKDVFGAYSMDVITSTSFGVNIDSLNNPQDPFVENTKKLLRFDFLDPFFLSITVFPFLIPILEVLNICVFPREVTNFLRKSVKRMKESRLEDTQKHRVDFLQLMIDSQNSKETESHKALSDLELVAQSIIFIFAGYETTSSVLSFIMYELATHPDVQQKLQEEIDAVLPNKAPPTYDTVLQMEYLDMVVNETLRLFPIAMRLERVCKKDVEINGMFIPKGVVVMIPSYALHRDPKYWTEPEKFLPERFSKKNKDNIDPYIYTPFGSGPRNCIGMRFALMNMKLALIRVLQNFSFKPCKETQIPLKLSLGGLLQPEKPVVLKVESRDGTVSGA

For test [13] the target is unchanged. Put plainly: qHTS Assay for Activators of Cytochrome P450 3A4 (AID 885; active = well fitted curve in the direction sought with a large enough effect; an effect the other way counts as inactive or inconclusive; also: nearly all actives have a fitted effect of over 65% in size). Conditions: recombinant CYP3A4, Luciferin-PPXE luminescence, 60 min; series mostly up to 11.4 µM. The method, boiled down: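 Luminescent readout of luciferin formed from 25 uM Luciferin-PPXE (KM level) by 20 nM CYP3A4 in 200 mM KPO4, with 60 min NADPH-driven reaction at room temperature after 10 min compound exposure. Ketoconazole (57 uM) defined 100% inhibition.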

Molecules are shown by their SMILES. A number with no mark means an inactive call. Results filed as inconclusive are left out. Calls of active or inactive are those of the source. Unless noted, calls follow the shape of the dose curve; as a rule, active = well fitted curve in either direction with a large enough effect (not every such curve was filed as active); inconclusive = small, poorly fitted or top-dose-only effect, or another doubt; inactive = flat fitted curve, though single readings scatter.

Sequence of Glucocorticoid receptor (Homo sapiens) (P04150 whole entry, looked up, the tested form may be a part): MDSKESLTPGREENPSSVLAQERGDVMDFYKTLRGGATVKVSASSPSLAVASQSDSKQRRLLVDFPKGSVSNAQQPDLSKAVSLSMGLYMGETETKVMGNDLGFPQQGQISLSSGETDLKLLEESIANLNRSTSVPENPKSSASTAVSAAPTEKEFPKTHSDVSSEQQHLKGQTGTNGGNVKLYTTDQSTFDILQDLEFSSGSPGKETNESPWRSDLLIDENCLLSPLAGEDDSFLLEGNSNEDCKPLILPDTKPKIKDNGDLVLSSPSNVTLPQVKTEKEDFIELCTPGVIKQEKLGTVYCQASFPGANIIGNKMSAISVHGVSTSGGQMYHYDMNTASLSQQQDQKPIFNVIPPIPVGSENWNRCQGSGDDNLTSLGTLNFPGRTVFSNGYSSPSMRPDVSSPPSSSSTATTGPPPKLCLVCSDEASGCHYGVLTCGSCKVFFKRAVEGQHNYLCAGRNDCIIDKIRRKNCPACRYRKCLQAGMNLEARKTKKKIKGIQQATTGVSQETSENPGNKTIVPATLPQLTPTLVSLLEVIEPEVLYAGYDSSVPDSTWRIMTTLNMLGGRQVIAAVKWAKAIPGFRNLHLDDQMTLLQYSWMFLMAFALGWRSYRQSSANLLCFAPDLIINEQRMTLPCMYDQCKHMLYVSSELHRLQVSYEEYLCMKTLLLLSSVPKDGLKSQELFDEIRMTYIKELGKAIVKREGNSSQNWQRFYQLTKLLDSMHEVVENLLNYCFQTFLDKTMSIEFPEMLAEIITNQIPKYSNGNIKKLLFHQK
Sequence of Lysosomal acid glucosylceramidase (Homo sapiens) (P04062 whole entry, looked up): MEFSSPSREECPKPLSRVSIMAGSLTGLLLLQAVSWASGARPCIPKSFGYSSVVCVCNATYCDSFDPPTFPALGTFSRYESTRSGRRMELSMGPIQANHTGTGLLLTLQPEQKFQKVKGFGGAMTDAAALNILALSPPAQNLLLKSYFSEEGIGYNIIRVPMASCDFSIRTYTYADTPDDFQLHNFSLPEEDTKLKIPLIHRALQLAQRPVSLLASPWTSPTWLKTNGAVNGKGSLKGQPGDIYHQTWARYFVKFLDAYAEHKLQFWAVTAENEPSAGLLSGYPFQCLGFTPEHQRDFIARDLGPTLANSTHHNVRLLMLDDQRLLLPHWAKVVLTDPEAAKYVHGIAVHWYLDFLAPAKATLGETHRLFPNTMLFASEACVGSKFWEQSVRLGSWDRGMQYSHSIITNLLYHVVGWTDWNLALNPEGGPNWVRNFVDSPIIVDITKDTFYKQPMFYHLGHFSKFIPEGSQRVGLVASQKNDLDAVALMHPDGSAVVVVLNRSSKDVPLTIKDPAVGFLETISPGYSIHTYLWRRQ
Sequence of Cytochrome P450 1A2 (Homo sapiens) (P05177 whole entry, looked up): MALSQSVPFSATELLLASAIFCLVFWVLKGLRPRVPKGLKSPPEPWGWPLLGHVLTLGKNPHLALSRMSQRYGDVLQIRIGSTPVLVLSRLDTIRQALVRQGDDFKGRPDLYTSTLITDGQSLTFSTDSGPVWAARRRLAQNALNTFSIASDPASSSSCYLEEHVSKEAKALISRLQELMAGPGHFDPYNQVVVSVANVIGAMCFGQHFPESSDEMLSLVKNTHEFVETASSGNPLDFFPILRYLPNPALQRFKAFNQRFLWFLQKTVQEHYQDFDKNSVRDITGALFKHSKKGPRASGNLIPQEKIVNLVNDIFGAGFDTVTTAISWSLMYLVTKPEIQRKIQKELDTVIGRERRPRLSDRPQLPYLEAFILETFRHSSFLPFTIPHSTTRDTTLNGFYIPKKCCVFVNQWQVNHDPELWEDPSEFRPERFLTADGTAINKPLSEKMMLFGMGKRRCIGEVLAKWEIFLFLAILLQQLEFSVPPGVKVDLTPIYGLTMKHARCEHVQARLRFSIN
Sequence of Cytochrome P450 2C19 (Homo sapiens) (P33261 whole entry, looked up): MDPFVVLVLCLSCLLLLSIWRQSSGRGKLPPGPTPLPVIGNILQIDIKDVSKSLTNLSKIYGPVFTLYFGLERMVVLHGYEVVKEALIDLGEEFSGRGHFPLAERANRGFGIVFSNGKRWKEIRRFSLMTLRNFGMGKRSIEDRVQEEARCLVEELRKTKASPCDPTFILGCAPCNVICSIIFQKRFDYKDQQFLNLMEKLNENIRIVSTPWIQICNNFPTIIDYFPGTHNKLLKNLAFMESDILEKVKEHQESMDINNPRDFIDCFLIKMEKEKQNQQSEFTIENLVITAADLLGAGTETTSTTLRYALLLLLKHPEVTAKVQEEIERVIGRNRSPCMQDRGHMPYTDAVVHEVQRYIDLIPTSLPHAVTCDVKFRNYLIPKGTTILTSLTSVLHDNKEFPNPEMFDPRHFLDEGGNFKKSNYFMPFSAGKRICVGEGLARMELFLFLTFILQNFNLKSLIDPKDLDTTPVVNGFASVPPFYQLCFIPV

On to `O=C(CCCc1ccccn1)c1ccccc1`, for which the Potency in test [1] is greater than 11.4 µM; in test [3], 5.01 µM (active); in test [6] it was greater than 46 µM. The activity change, negative = inhibition in test [2] is 4.82%; in [4], 1.79%. Further, in test [5], the activity, negative = inhibition was 2.46%. Moreover, the Potency entry in [7] and in [8] was “inactive” in each case.
For `O=C1c2ccccc2C(=O)c2c1ccc(C(=O)O)c2-c1ccc2ccccc2c1`, the Potency in [1] was greater than 11.4 µM; in test [3] it was 1.26 µM (active); in test [6], greater than 46 µM; in test [9], greater than 9.22 µM; in test [10] it was 1.58 µM (active); in [11], 2.51 µM (active). Also, the activity change, negative = inhibition is 1.13% in [2] and 16.7% in test [4]. Besides, the activity, negative = inhibition in [5] is -16.8%. The Potency entry in test [8] was “inactive”.
As to `NC(N)=NC(N)=Nc1ccc(S(=O)(=O)O)cc1`, the figures for the Potency in test [1] and in test [6] were greater than 11.4 µM and greater than 46 µM, respectively. In addition, the activity change, negative = inhibition in [2] was 1.18%; in [4], 0.0165%. In addition, the Potency entry in [3], in test [7] and in [8] was “inactive” each time. Also, in test [5], the activity, negative = inhibition is -0.308%.
As to `O=C(Nc1ccc(Nc2ccc3c(c2)C(=O)c2ccccc2C3=O)c2c1C(=O)c1ccccc1C2=O)c1ccccc1`, the Potency in test [1] was greater than 11.4 µM; in test [3] it was 1.58 µM (active); in test [6], greater than 46 µM. Moreover, the figures for the activity change, negative = inhibition in test [2] and in test [4] were -0.845% and 18.6%, respectively. The activity, negative = inhibition in test [5] is 13%. Also, the Potency entry in test [7] and in test [8] was “inactive” in each case.
`COCCn1c(=O)c(-c2cccs2)nc2cnc(Oc3ccc(OC)cc3)nc21`: the Potency is greater than 11.4 µM in [1]; 2.51 µM (active) in [3]; greater than 9.22 µM in test [6]; greater than 46 µM in test [9]; 5.01 µM (active) in test [10]; 0.794 µM (active) in [12]. Besides, the figures for the activity change, negative = inhibition in test [2] and in [4] were -1.43% and 15.8%, respectively. In [5], the activity, negative = inhibition was 11.7%. Further, the Potency entry in test [8] and in test [13] was “inactive” throughout.
Regarding `O=C(Nc1cccc(Cl)c1)Nn1cnnc1`, the values for the Potency in [1], in test [3] and in test [6] were greater than 11.4 µM, 3.16 µM (active) and greater than 46 µM, respectively. The activity change, negative = inhibition was 0.989% in test [2] and -6.38% in [4]. Besides, the activity, negative = inhibition in test [5] is -6.44%. Moreover, the Potency result in test [7], in [8] and in [13] was “inactive” throughout.
With `COc1cc(C2SCCCCCCCCCCSC(c3ccc(O)c(OC)c3)SCCCCCCCCCCS2)ccc1O` (stereo unspecified), the Potency was greater than 11.4 µM in test [1] and greater than 46 µM in test [6]. For the same compound, the activity change, negative = inhibition in test [2] is -0.286%; in test [3], -6.9% [at 2.29 µM]; in test [4] it was 19.7%. Further, the activity, negative = inhibition in test [5] is 9.48%. In addition, the Potency entry in test [7] and in [8] was “inactive” throughout.
On to `Nc1c(S(=O)(=O)O)cc(Nc2cccc(S(N)(=O)=O)c2)c2c1C(=O)c1ccccc1C2=O`, for which the Potency was greater than 11.4 µM in [1], 3.98 µM (active) in test [3], greater than 46 µM in test [6] and greater than 9.22 µM in test [9]. Besides, the activity change, negative = inhibition in test [2] was 26%; in test [4] it was -26.6%. Also, in [5], the activity, negative = inhibition is 2.62%. Besides, the Potency result in [8] and in [13] was “inactive” in each case.
